Assay results reported in PubChem BioAssay AID1159580 (chemical genetic matrix, 2015).
Values joined by “and” are separate entries in the source; they are usually repeats but may differ in a detail not shown here. Equal entries are not always repeated. About 2,000 (36%) of roughly 5,500 compounds were called active. About 18% were inconclusive and are not listed. No stated cut-off is given here; in the data, active means normalized growth mostly below about 0.91 (no sharp cut-off); inconclusive means no clear call, values can overlap the other calls; inactive means mostly above about 0.92. This is one part of the list.

Assay: chemical genetic growth profiling, strain panel (AID 1159580);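 further: tested at 20 µM; growth read once vehicle control cultures reached saturation at 30 °C; 1 = growth at the plate median or of vehicle wells; lower values mean less growth of the strain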
Conditions: S. cerevisiae deletion strains, growth OD

Measured: normalized growth

O=C(Cn1ccnc1[N+](=O)[O-])NCCO
inactive: locus YAL013W, strain DEP1, hits give low values 0.996 | locus YAL021C, strain ccr4, hits give low values 1.02 | locus YAL026C, strain drs2, hits give low values 1.02 | locus YAL030W, strain snc1, hits give low values 1.01 | locus YBL061C, strain skt5, hits give low values 1.03 | locus YBR009C, strain hhf1, hits give low values 1.02 | locus YBR021W, strain FUR4, hits give low values 1.03 | locus YBR023C, strain chs3, hits give low values 1.02 | locus YBR171W, strain sec66, hits give low values 1.04 | locus YBR229C, strain ROT2, hits give low values 1.01 | locus YBR231C, strain swc5, hits give low values 1 | locus YBR279W, strain paf1, hits give low values 1 | locus YCL011C, strain gbp2, hits give low values 1.01 | locus YCL016C, strain dcc1, hits give low values 1.02 | locus YCL029C, strain bik1, hits give low values 1.02 | locus YCL061C, strain MRC1, hits give low values 1.01 | locus YCL069W, strain vba3, hits give low values 1.01 | locus YCR088W, strain abp1, hits give low values 1.01 | locus YDL005C, strain med2, hits give low values 1.02 | locus YDL035C, strain GPR1, hits give low values 1.02 | locus YDL040C, strain nat1, hits give low values 1.01 | locus YDL074C, strain BRE1, hits give low values 0.99 | locus YDL101C, strain DUN1, hits give low values 1 | locus YDL134C, strain PPH21, hits give low values 0.996 | locus YDL185W, strain tfp1, hits give low values 0.999 | locus YDL192W, strain arf1, hits give low values 1.01 | locus YDR001C, strain nth1, hits give low values 1.01 | locus YDR069C, strain doa4, hits give low values 1.02 | locus YDR101C, strain arx1, hits give low values 1.01 | locus YDR137W, strain rgp1, hits give low values 1.05 | locus YDR150W, strain NUM1, hits give low values 0.998 | locus YDR159W, strain sac3, hits give low values 1.02 | locus YDR162C, strain NBP2, hits give low values 0.985 | locus YDR195W, strain ref2 1.02 | locus YDR297W, strain sur2, hits give low values 1.01 | locus YDR318W, strain mcm21, hits give low values 1.03 | locus YDR334W, strain swr1, hits give low values 1.01 | locus YDR335W, strain msn5, hits give low values 1.01 | locus YDR388W, hits give low values 1.01 | locus YDR392W, strain spt3, hits give low values 1.03 | locus YDR502C, strain sam2, hits give low values 0.988 | locus YEL003W, strain gim4, hits give low values 1 | locus YEL037C, strain rad23, hits give low values 1.02 | locus YEL061C, strain CIN8 (second series), hits give low values 1.01 | locus YEL061C, strain CIN8, hits give low values 1 | locus YER015W, strain faa2, hits give low values 1 | locus YER016W, strain bim1, hits give low values 1.01 | locus YER110C, hits give low values 1 | locus YER111C, strain swi4, hits give low values 1.02 | locus YER155C, strain BEM2 (second series), hits give low values 1.01 | locus YER155C, strain BEM2, hits give low values 1 | locus YER167W, strain BCK2, hits give low values 1.03 | locus YFR010W, strain ubp6, hits give low values 1.02 | locus YGL078C, strain dbp3, hits give low values 0.983 | locus YGL086W, strain mad1, hits give low values 1.03 | locus YGL167C, strain pmr1, hits give low values 1.02 | locus YGL173C, strain kem1, hits give low values 1.01 | locus YGL227W, strain vid30, hits give low values 1.01 | locus YGL240W, strain doc1, hits give low values 1.02 | locus YGL248W, strain PDE1, hits give low values 0.999 | locus YGL253W, strain hxk2, hits give low values 0.982 | locus YGR078C, strain PAC10, hits give low values 0.995 | locus YGR135W, strain pre9, hits give low values 0.988 | locus YGR229C, strain SMI1, hits give low values 0.999 | locus YGR252W, strain gcn5, hits give low values 1.09 | locus YHR013C, strain ard1, hits give low values 1.04 | locus YHR027C, strain rpn1, hits give low values 1.01 | locus YHR030C, strain SLT2, hits give low values 1.01 and 0.984 | locus YHR079C, strain IRE1 (second series), hits give low values 1.01 | locus YHR079C, strain IRE1, hits give low values 0.998 | locus YHR094C, strain hxt1, hits give low values 1.01 | locus YHR129C, strain ARP1, hits give low values 1.01 | locus YHR142W, strain chs7, hits give low values 1.02 | locus YHR200W, strain rpn10, hits give low values 1.01 | locus YIL066C, strain RNR3, hits give low values 1.01 | locus YIL073C, strain SPO22, hits give low values 1.04 | locus YIL125W, strain kgd1, hits give low values 0.997 | locus YIR030C, strain dcg1, hits give low values 1.01 | locus YJL092W, strain hpr5, hits give low values 1.02 | locus YJL095W, strain BCK1 (second series), hits give low values 1.01 | locus YJL095W, strain BCK1, hits give low values 1.01 and 0.995 | locus YJL115W, strain asf1, hits give low values 1.01 | locus YJL129C, strain trk1, hits give low values 1.02 | locus YJL134W, strain LCB3, hits give low values 1.01 | locus YJL154C, strain vps35, hits give low values 1.02 | locus YJL166W, strain qcr8, hits give low values 1.01 | locus YJL168C, strain set2, hits give low values 1.01 | locus YJL187C, strain SWE1 (second series), hits give low values 0.999 | locus YJL187C, strain SWE1, hits give low values 1.01 | locus YJR043C, strain POL32, hits give low values 1.04 | locus YJR066W, strain TOR1, hits give low values 0.972
